Measured values taken from PubChem BioAssay AID745 (Emory University Molecular Libraries Screening Center, 2007).
Hit rate of the full screen: of about 33,000 compounds, about 40 (0.1%) were called active. No stated cut-off is given here; in the data, active means z-score below about -3; inactive means the rest. Many of the other results were omitted from the sample, so actives are more common in it than they were.

assay: inhibitors of measles virus growth in cells, primary screen, measles RdRp inhibitor project, cell-based, single point, HTS (AID 745); details: infected Vero cells, GFP fluorescence, 64 h; hits give low values

Structure (SMILES) | z-score
O=C(CCCn1c(=O)[nH]c2cc(Cl)ccc2c1=O)NCCc1c[nH]c2ccccc12 | -0.02 (inactive)
Cc1cccc(N2CCN(C(=O)c3ccc4nc5ccc(Cl)cc5c(=O)n4c3)CC2C)c1 (stereo unspecified) | 0.3 (inactive)
C=CCN1C(=O)c2ccccc2Sc2ccc(C(=O)NCCOC)cc21 | 1.28 (inactive)
Cc1cccc(NC(=O)c2ccc(F)c(S(=O)(=O)N3CC(C)CC(C)C3)c2)c1 (stereo unspecified) | -0.97 (inactive)
CCCCNC(=O)c1cnn2c(C)c(Cc3ccccc3)c(C)nc12 | -0.18 (inactive)
CC(C)CC(=O)N1CCN(Cc2ccccc2Br)CC1 | 0.09 (inactive)
COc1ccc(OC)c2[nH]c(=O)c(CCNC(=O)c3ccccc3I)cc12 | -0.19 (inactive)
CCOc1ccc(N=C2NC(=O)C(CC(=O)Nc3ccc(Br)cc3)S2)cc1 (stereo unspecified) | -0.81 (inactive)
CCN1CCN(c2cc(C)c3cc(NC(=O)CCC4CCCC4)ccc3n2)CC1 | -0.38 (inactive)
O=C1COc2ccc(Cl)cc2N1 | 0.06 (inactive)
COc1cc(NC(=O)c2noc3c2CCCCC3)c(OC)cc1Cl | -0.93 (inactive)
COC(=O)Cn1c(=O)n(-c2ccccc2)c(=O)n1CC(=O)OC | 1.19 (inactive)
Cc1noc(NS(=O)(=O)c2ccc(NC(=O)c3cccc(Br)c3)cc2)c1C | 0.43 (inactive)
CCCn1c2ccccc2c2n[nH]c(=S)nc21 | -0.86 (inactive)
Cc1cccc(NC(=O)c2cc3c(=O)n4cccc(C)c4nc3s2)c1 | -1.13 (inactive)
O=C1NCCCCC1Nc1ccc(N2C(=O)CCCC2=O)cc1[N+](=O)[O-] (stereo unspecified) | -1.9 (inactive)
Cc1ccc(C2NC(=O)c3c(sc4c3CCCC4)N2)c(O)c1 (stereo unspecified) | -1.13 (inactive)
Cc1ccccc1NCc1cccc([N+](=O)[O-])c1 | 0.03 (inactive)
CCCCN(C)Cc1c(O)ccc2c(=O)c(Oc3ccc(CC)cc3)c(C(F)(F)F)oc12 | -0.69 (inactive)
Cc1ccc(C(=O)CC2(O)C(=O)N(C(C)C)c3ccccc32)c(C)c1 (stereo unspecified) | -0.29 (inactive)
COC(=O)c1c(NC(=O)c2ccc(S(=O)(=O)N3CC(C)CC(C)C3)cc2)sc2c1CC(C)(C)NC2(C)C (stereo unspecified) | -0.34 (inactive)
Clc1ccc(-c2ncnn2-c2cccc(Cl)c2)cc1 | -0.25 (inactive)

Structure (SMILES) | z-score
NS(=O)(=O)c1ccc(CCNC(=O)c2ccc3c(=O)n(Cc4ccco4)c(=S)[nH]c3c2)cc1 | 0.48 (inactive)
O=C(c1oc(=O)c2ccccc2c1-c1ccccc1)N1CCc2ccccc21 | 0.81 (inactive)
O=S(=O)(c1ccccc1)N1CCN(C2CC3CCC2C3)CC1 (stereo unspecified) | -0.28 (inactive)
Cn1c(=O)c(Cl)c(O)c2ccccc21 | 0.2 (inactive)
CN1CCN(C(=O)c2cnn3c(C(F)(F)F)cc(-c4ccc(Br)cc4)nc23)CC1 | -0.34 (inactive)
Cc1cccc(NC(=O)c2c(NC(=O)c3ccncc3)sc3c2CCC(C(C)(C)C)C3)c1 (stereo unspecified) | -0.43 (inactive)
COCCNC(=O)c1ccc(N2CC3CC(C2)c2cccc(=O)n2C3)c(NC(=O)c2cc3ccccc3oc2=O)c1 (stereo unspecified) | 0.89 (inactive)
CC1CCC(NS(=O)(=O)c2ccc3c(c2)oc(=O)n3C)CC1 (stereo unspecified) | -0.87 (inactive)
O=C(Nc1ccc(Cl)cn1)c1ccc(-c2ccc(Cl)cc2)o1 | -0.31 (inactive)
O=C1NC(c2ccccc2)Oc2ccccc21 (stereo unspecified) | -0.5 (inactive)
CCOc1ccc(C(=O)Nc2cccc(-c3nc4cc(C)ccc4o3)c2)cc1Br | -0.49 (inactive)
COCCOC(=O)C1=C(C)NC(=O)NC1c1ccc(Br)s1 (stereo unspecified) | -0.55 (inactive)
C=CCn1c(SCCCC)nc2sc3c(c2c1=O)CCC3 | 1.46 (inactive)
CCOc1ccccc1NC(=O)c1sc2ncnc(N3CCCCC3C)c2c1C (stereo unspecified) | 1.12 (inactive)
CC1Cc2nc(SCC(=O)Nc3cccc(Cl)c3)n(C)c(=O)c2S1 (stereo unspecified) | 0 (inactive)
CC1=C(C(=O)N2CCOCC2)C(c2cccc(Cl)c2)C2=C(CCCC2=O)N1 (stereo unspecified) | 0.7 (inactive)
CN(Cc1ccccc1)C(=O)Cn1ncc2c(=O)oc3ccccc3c21 | 1.21 (inactive)
Cc1ccccc1NC(=O)CC1Sc2ccccc2NC1=O (stereo unspecified) | -0.07 (inactive)
O=C(O)c1ccc(-n2cnnn2)cc1 | 1.04 (inactive)
CCCCCCn1c(SCC(=O)c2ccccc2)nc2c1c(=O)[nH]c(=O)n2C | -0.58 (inactive)
O=S1(=O)N=C(N2CCCCC2)c2ccccc21 | 2.63 (inactive)
COc1ccc(NC(=O)Cn2c(=O)n(CCc3ccccc3)c(=O)c3c(C)c(C)sc32)cc1 | 2.83 (inactive)

Structure (SMILES) | z-score
CCN(CC)C(=O)C1c2cc(OC)c(OC)cc2C(=O)N(C)C1c1ccc(SC)cc1 (stereo unspecified) | 0.35 (inactive)
Cn1c(=O)c(=O)n(C)c2cc(S(=O)(=O)N3CCCc4ccccc43)ccc21 | -0.1 (inactive)
CC(C)c1ccc(NS(=O)(=O)c2ccc3[nH]cc(C(=O)NC4CCCC4)c(=O)c3c2)cc1 | -2.24 (inactive)
Cc1cc(Cl)ccc1OC1C(=O)N(c2cccc([N+](=O)[O-])c2)C1c1ccccc1Cl (stereo unspecified) | -0.08 (inactive)
CC(C)(C)c1ccc(C(=O)Nc2ccc(N3CCOCC3)c(Cl)c2)cc1 | -1.1 (inactive)
O=C(N1CCCc2ccccc21)C12CC3CC(CC(C3)C1)C2 | -0.74 (inactive)
O=C(c1ccc(-n2c(=S)[nH]c3ccccc3c2=O)cc1)N1CCN(C2CCCCC2)CC1 | -0.06 (inactive)
COc1ccc(-c2nc3ccccc3n2Cc2ccccc2)cc1OC | 0.26 (inactive)
O=C1C2C3c4ccccc4C(C(=O)O)(c4ccccc43)C2C(=O)N1c1ccccc1Cl (stereo unspecified) | -0.65 (inactive)
Cc1c(C(=O)Nc2cccc(Cl)c2)oc2ccc(S(=O)(=O)N3CCOCC3)cc12 | -0.46 (inactive)
CC(=O)N1CCc2cc(S(=O)(=O)CCC(=O)Nc3ccc(C(F)(F)F)cc3)ccc21 | -0.69 (inactive)
O=C1CCCc2oc3c(cc(NS(=O)(=O)c4ccc(Cl)cc4)c4ccccc43)c21 | -0.4 (inactive)
CSCCC1(C(=O)O)NC(c2cc(I)ccc2O)C2C(=O)N(Cc3ccccc3)C(=O)C21 (stereo unspecified) | -0.74 (inactive)
Cc1ccc(NCc2ccccc2CO)cc1 | -0.53 (inactive)
COc1cc(NC(=O)c2cc(-c3ccc(Cl)cc3)on2)c(OC)cc1Cl | -0.12 (inactive)
Cc1cc(C)cc(NC(=O)C(C)N(c2ccccc2)S(C)(=O)=O)c1 (stereo unspecified) | 0.11 (inactive)
Cc1cc(C(=O)NCCCN=C2NS(=O)(=O)c3ccccc32)c2ccccc2n1 | 1.11 (inactive)
O=C(O)c1ccc2c(c1)C(=O)N(c1cccc(Oc3ccc4c(c3)C(=O)N(c3ccccc3)C4=O)c1)C2=O | -2.01 (inactive)
Cc1ccc(Cl)cc1N1CCN(C(=O)CCCn2c(=S)[nH]c3cc4c(cc3c2=O)OCO4)CC1 | 1.87 (inactive)
O=C(O)CCNC(=O)Cn1cnc2sc3c(c2c1=O)CCCC3 | 1.62 (inactive)
O=C(Nc1ccc(Oc2ccccc2)cc1)c1cn(-c2ccc(Cl)cc2)c(=O)c2ccccc12 | -0.93 (inactive)
Cc1ccc(CNC(=O)CCNC(=O)Cn2ccc3ccccc3c2=O)cc1 | -0.31 (inactive)

Structure (SMILES) | z-score
Cc1ccc(-n2nc3c(c2NC(=O)c2ccccc2F)CS(=O)(=O)C3)c(C)c1 | -0.44 (inactive)
CCC(C(=O)NCCC(C)C)N1C(=O)CSc2ccc(C(C)(C)C)cc21 (stereo unspecified) | 0.55 (inactive)
COc1nc(SC)nnc1C | -5.82 (active)
CC1=C(C(=O)OCC(C)C)C(c2ccc(OCc3ccccc3)cc2)N2C(=O)CCSC2=N1 (stereo unspecified) | -0.14 (inactive)
O=C(O)COc1ccc(-c2cc(C(=O)O)c3cc(Br)ccc3n2)cc1 | 0.41 (inactive)
O=[N+]([O-])c1ccc(C=Nc2ccc(-c3nc4ccccc4o3)cc2)s1 | -1.32 (inactive)
O=C1CCCN1CCCn1c(=S)[nH]c2ccccc2c1=O | -0.96 (inactive)
Cc1ccc2nc(-c3ccccc3)c(Nc3ccccc3C)n2c1 | -1.03 (inactive)
N=C1N=C(N)C(Cc2ccccc2)S1 (stereo unspecified) | -0.59 (inactive)
CCOc1ccc(C(=O)Nc2ccc3nn(-c4ccc(OC)cc4)nc3c2)cc1Cl | 0.27 (inactive)
COc1ccc(-c2c(C(F)(F)F)oc3cc(O)ccc3c2=O)cc1 | 0.21 (inactive)
CCn1cc(C(=O)Nc2cc(Cl)ccc2OC)c(=O)c2ccc(C)nc21 | 0.75 (inactive)
CCOC(=O)c1c(C)oc2ccc(N(C(=O)c3ccccc3Cl)S(=O)(=O)c3cccc([N+](=O)[O-])c3)cc12 | -0.28 (inactive)
CCC(NS(=O)(=O)c1ccc(Oc2ccc([N+](=O)[O-])cc2)cc1)C12CC3CC(CC(C3)C1)C2 (stereo unspecified) | -1.36 (inactive)
CCn1c(SCC(=O)Nc2ccc(F)cc2)nc2c(c1=O)SC(C)C2 (stereo unspecified) | -0.54 (inactive)
COc1ccc(NC(=O)CN2C(=O)C3C4CCC(C4)C3C2=O)cc1 (stereo unspecified) | 0.52 (inactive)
COc1cccc(NC(=O)Cn2cc(C(=O)C(F)(F)F)c3ccccc32)c1 | -0.44 (inactive)
O=C(CSc1nc2c(cnn2-c2ccc(F)cc2)c(=O)[nH]1)N1CCCCCC1 | -0.88 (inactive)
CCCCc1ccc(C(=O)Nc2ccc3nc(N4CCN(C)CC4)cc(C)c3c2)cc1 | -0.21 (inactive)
CCOP(=O)(Cc1cc(C(C)(C)C)c(O)c(C(C)(C)C)c1)OCC | -1.02 (inactive)
